From PubChem BioAssay (NCATS)
Results filed as inconclusive are left out. Where a call stands in place of a potency, no number is given. Active and inactive are the calls of the source. Unless noted, the call rests on the fitted dose curve; in most records, active means well fitted curve in the direction sought with a large enough effect; inconclusive means small, poorly fitted or top-dose-only effect, or another doubt; inactive means no such curve, though single readings can be large; an effect the other way counts as inactive or inconclusive.

Tests used:
[1] = biological target: Cytochrome P450 1A2 (Homo sapiens) (UniProt P05177); experiment: p450-cyp1a2 (AID 410; calls by dose curve; further: potency means the concentration at half of the fitted maximal effect)
Outline: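 Read-out is luminescence from luciferin produced by CYP1A2 demethylation of Luciferin-ME (100uM, at Km). Detection reagent stopped the 60 min NADPH-dependent reaction; signals were normalized to 57 uM furafylline.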

[2] = biological target: Mitogen-activated protein kinase 10 (Mus musculus) (UniProt Q61831); experiment: JNK3 AlphaScreen Assay (AID 530; active means well fitted curve in either direction with a large enough effect, not every such curve was filed as active;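 further: kinase came from lysate of stimulated human HepG2 cells; signal reports phosphorylation of biotinylated GST-cJun 1-79 at Ser73 with 10 µM ATP; series mostly up to about 57 µM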)
Outline: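 Kinase buffer: 20 mM Tris-HCl pH 7.6, 10 mM MgCl2, 1 mM DTT, 0.1 mM Na3VO4, 0.01% Tween-20; ATP 10 uM. Substrate biotin-GST-cJun(1-79), enzyme from activated HepG2 lysates. Detection by Ser73 phospho-antibody AlphaScreen.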

[3] = biological target: 3',5'-cyclic-AMP phosphodiesterase 4B (Homo sapiens) (UniProt Q07343); experiment: qHTS Assay for Inhibitors of PDE-IV (AID 607; active means well fitted activation curve with a large enough effect in the main read-out, with a control signal flat, not every such curve was filed as active; further: potency means the concentration at half of the fitted maximal effect)
Outline: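 Cell-based read-out of cAMP via a modified cyclic nucleotide-gated channel and membrane potential dye (535/590 nm) in HEK293 cells expressing PDE4 endogenously. Compounds tested up to 22.9 uM final; 100 uM RO 20-1724 reference.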

[4] = biological target: Cytochrome P450 2C9 (Homo sapiens) (UniProt P11712); experiment: qHTS Assay for Inhibitors and Substrates of Cytochrome P450 2C9 (AID 883); further: nearly all actives have a fitted effect of over 60% in size; further: potency means the concentration at half of the fitted maximal effect
Outline: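 Inhibition of CYP2C9 is scored as loss of luminescence, with 57uM sulphaphenazole defining 100% inhibition. Substrate Luciferin-H is used at 100uM, equal to its KM; enzyme at 10nM in 25mM KPO4, 60 min at 37C with NADPH regeneration.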

[5] = biological target: Cytochrome P450 2D6 (Homo sapiens) (UniProt P10635); experiment: qHTS Assay for Inhibitors and Substrates of Cytochrome P450 2D6 (AID 891); further: nearly all actives have a fitted effect of over 60% in size; further: potency means the concentration at half of the fitted maximal effect
Outline: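 Luminescent read-out of luciferin formed by 5 nM human CYP2D6 demethylating 30 uM Luciferin-ME EGE (Km level) over 60 min at room temperature after NADPH regeneration addition. Data normalized to full inhibition by 1.43 uM quinidine.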

[6] = biological target: Cytochrome P450 2C19 (Homo sapiens) (UniProt P33261); experiment: qHTS Assay for Inhibitors and Substrates of Cytochrome P450 2C19 (AID 899); further: nearly all actives have a fitted effect of over 60% in size; further: potency means the concentration at half of the fitted maximal effect
Outline: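 5nM enzyme + 10uM Luciferin-H EGE (=KM), 50mM KPO4; cpd pin-transferred, 10 min 37C; NADPH regen, 60 min 37C; stopped w/ luciferin detection reagent, 20 min; luminescence. Normalized to 57uM ketoconazole (AC100).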

[7] = biological target: Cytochrome P450 3A4 (Homo sapiens) (UniProt P08684); experiment: qHTS Assay for Inhibitors and Substrates of Cytochrome P450 3A4 (AID 884); further: potency means the concentration at half of the fitted maximal effect; nearly all actives have a fitted effect of over 50% in size
Outline: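 Luminescent readout of luciferin produced by CYP3A4 (20 nM) dealkylation of Luciferin-PPXE, 25 uM (its KM). NADPH-driven reaction ran 60 min at RT after 10 min compound preincubation; data scaled to 57 uM ketoconazole as 100% inhibition.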

[8] = biological target: Cytochrome P450 3A4 (Homo sapiens) (UniProt P08684); experiment: qHTS Assay for Activators of Cytochrome P450 3A4 (AID 885); further: nearly all actives have a fitted effect of over 65% in size
Outline: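 Luminescent readout of luciferin formed from 25 uM Luciferin-PPXE (KM level) by 20 nM CYP3A4 in 200 mM KPO4, with 60 min NADPH-driven reaction at room temperature after 10 min compound exposure. Ketoconazole (57 uM) defined 100% inhibition.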

Cytochrome P450 2C19 (Homo sapiens), sequence (P33261 whole entry, looked up): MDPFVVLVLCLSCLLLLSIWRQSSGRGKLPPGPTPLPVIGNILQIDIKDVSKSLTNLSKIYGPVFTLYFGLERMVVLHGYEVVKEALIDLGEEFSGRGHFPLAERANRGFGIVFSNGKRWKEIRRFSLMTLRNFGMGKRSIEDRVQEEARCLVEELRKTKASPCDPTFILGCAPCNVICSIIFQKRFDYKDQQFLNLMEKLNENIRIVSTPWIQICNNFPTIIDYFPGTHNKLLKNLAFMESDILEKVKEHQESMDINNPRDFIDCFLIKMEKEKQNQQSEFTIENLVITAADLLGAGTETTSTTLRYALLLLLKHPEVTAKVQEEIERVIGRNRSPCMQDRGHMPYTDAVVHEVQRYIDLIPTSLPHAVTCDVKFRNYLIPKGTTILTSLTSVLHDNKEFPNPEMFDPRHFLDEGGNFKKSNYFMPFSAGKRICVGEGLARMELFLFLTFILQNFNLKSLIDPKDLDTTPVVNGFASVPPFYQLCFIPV
Cytochrome P450 3A4 (Homo sapiens), sequence (P08684 whole entry, looked up): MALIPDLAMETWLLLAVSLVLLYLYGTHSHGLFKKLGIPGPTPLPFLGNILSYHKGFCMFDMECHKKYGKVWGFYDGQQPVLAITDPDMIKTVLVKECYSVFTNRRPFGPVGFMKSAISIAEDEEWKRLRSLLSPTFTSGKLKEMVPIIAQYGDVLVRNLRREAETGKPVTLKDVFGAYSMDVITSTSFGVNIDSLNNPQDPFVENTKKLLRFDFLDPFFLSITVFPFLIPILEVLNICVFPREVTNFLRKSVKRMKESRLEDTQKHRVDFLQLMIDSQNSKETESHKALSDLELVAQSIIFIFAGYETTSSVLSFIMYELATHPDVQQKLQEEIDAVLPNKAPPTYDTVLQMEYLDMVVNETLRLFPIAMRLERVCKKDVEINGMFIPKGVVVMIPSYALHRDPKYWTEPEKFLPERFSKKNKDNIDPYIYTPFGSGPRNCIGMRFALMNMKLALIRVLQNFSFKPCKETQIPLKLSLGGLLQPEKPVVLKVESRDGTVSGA
Cytochrome P450 1A2 (Homo sapiens), sequence (P05177 whole entry, looked up): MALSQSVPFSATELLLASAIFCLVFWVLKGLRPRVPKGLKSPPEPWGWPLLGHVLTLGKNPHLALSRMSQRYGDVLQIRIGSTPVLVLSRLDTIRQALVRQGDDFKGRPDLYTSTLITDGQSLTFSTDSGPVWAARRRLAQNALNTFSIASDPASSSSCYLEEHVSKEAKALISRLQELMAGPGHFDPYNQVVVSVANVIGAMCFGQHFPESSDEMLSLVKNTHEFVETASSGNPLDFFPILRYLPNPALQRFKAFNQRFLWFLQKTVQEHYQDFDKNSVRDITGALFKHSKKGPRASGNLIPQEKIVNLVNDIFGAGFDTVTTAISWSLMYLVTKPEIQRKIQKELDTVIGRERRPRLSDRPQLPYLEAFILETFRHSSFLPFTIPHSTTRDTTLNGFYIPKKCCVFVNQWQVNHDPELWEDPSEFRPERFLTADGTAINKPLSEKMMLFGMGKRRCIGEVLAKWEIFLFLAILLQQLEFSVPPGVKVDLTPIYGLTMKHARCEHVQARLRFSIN
Cytochrome P450 2D6 (Homo sapiens), sequence (P10635 whole entry, looked up): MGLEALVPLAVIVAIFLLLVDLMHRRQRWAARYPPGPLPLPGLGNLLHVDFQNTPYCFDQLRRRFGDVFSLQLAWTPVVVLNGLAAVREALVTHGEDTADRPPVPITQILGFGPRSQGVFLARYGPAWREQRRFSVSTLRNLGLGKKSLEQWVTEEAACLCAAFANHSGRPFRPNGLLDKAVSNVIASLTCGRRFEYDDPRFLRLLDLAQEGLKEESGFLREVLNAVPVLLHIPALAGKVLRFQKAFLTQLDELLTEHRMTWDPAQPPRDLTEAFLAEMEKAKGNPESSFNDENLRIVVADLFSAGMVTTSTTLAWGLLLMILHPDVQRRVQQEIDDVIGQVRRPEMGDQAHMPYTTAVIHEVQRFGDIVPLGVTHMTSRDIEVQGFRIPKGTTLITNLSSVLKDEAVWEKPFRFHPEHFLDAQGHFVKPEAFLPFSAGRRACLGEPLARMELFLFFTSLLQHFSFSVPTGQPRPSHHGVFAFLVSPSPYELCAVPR
3',5'-cyclic-AMP phosphodiesterase 4B (Homo sapiens), sequence (Q07343 whole entry, looked up): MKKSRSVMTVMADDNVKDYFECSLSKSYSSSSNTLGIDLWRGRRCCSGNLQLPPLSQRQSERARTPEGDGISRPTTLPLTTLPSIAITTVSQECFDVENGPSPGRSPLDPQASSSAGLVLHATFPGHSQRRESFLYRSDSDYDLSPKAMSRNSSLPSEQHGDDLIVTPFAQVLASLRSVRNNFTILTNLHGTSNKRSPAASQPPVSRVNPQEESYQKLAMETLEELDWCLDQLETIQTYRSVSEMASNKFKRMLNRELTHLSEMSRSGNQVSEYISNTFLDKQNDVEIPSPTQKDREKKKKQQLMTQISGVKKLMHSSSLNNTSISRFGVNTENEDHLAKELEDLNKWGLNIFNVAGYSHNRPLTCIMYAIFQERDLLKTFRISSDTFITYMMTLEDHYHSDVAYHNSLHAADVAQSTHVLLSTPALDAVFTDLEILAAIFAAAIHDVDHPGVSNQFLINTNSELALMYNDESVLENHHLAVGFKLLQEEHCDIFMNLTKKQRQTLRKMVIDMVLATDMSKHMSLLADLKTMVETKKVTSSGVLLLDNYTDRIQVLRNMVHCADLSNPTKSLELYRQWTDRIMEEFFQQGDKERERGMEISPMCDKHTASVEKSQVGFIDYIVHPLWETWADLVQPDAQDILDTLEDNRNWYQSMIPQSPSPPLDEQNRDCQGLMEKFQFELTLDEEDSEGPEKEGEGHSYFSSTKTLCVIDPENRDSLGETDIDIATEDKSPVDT
Cytochrome P450 2C9 (Homo sapiens), sequence (P11712 whole entry, looked up): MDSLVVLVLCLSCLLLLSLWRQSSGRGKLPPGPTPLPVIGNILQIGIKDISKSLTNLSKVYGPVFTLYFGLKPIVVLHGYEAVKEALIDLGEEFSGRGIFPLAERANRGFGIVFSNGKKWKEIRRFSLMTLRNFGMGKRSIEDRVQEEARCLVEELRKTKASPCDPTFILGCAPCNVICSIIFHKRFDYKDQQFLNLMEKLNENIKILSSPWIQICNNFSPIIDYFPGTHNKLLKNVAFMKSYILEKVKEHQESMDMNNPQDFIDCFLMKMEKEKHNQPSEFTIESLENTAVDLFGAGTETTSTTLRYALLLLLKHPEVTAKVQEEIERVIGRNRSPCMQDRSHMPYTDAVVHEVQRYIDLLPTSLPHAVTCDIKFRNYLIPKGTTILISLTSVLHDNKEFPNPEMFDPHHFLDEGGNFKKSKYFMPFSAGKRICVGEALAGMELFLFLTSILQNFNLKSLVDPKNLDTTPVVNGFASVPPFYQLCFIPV

Row | SMILES | Potency [1] | Potency [2] | Potency [3] | Potency [4] | Potency [5] | Potency [6] | Potency [7] | Potency [8]
1 | NCCC[C@@H](CC(=O)N[C@@H]1CCNC[C@H]1C(=O)N[C@H](CC(=O)N[C@@H](CCC(=O)O)CC(=O)O)Cc1ccccc1)NC(=O)C[C@H](CO)NC(=O)[C@@H]1CCCC[C@H]1N | inactive | inactive | inactive | inactive | inactive | inactive | – | –
2 | COC(=O)[C@@]1(Cc2ccc(F)cc2)[C@H]2c3cc(C(=O)N(C)C)n(Cc4ccc(C(F)(F)F)nc4)c3C[C@H]2CN1C(=O)c1ccccc1 | inactive | inactive | inactive | – | – | – | 1.26 µM (active) | inactive
3 | COC(=O)[C@@]1(Cc2ccc(F)cc2)[C@H]2c3cc(C(=O)N(C)C)n(CCCNc4ccc(C(F)(F)F)cc4Cl)c3C[C@H]2CN1C(=O)c1ccccc1 | inactive | inactive | inactive | – | – | – | 1.58 µM (active) | inactive
4 | COC(=O)C1(Cc2ccccc2)C2c3cc(C(=O)N4CCCC4)n(Cc4ccc(OC(F)(F)F)cc4)c3CC2CN1C(=O)c1ccccc1 (stereo not drawn) | inactive | inactive | inactive | – | – | – | 3.16 µM (active) | inactive
5 | COC(=O)[C@@]1(Cc2ccccc2)[C@H]2c3cc(C(=O)N4CCCC4)n(Cc4ccc(S(C)(=O)=O)cc4)c3C[C@H]2CN1C(=O)c1ccccc1 | inactive | inactive | inactive | – | – | – | 3.16 µM (active) | inactive
6 | Cc1ccc(CNC(=O)[C@H]2C[C@@H]2[C@H](NP(=O)(c2ccccc2)c2ccccc2)c2ccccc2)c(F)c1F | inactive | inactive | inactive | – | – | – | 0.316 µM (active) | inactive
7 | COC(=O)[C@H]1C[C@@H]1[C@H](NC(=O)c1cccnc1)c1ccccc1 | 12.6 µM (active) | inactive | inactive | – | – | – | 5.01 µM (active) | –
8 | C=C(CC1([C@@H](NP(=O)(c2ccccc2)c2ccccc2)[C@H]2C[C@@H]2CCN(C(=O)OCC)S(=O)(=O)c2ccc(C)cc2)CC1)c1ccccc1 | inactive | inactive | inactive | – | – | – | 1.58 µM (active) | inactive
9 | COC(=O)[C@@]1(Cc2ccc(F)cc2)[C@@H]2[C@@H](CC(=O)[C@H]2CC(=O)C(=O)N(C)C)CN1C(=O)c1ccccc1 | inactive | inactive | inactive | – | – | – | 6.31 µM (active) | inactive
10 | COC(=O)[C@@]1(Cc2ccc(OC)cc2)[C@H]2c3cc(C(=O)N4CCCC4)n(Cc4ccc(C(F)(F)F)nc4)c3C[C@H]2CN1C(=O)c1ccccc1 | inactive | inactive | inactive | – | – | – | 3.16 µM (active) | inactive
11 | C=C(CC1([C@@H](NP(=O)(c2ccccc2)c2ccccc2)[C@H]2C[C@@H]2CCCC)CC1)c1cccc(OC)c1 | 12.6 µM (active) | inactive | inactive | – | – | – | 2.51 µM (active) | inactive
12 | COC(=O)[C@@]1(Cc2ccc(F)cc2)[C@H]2c3cc(C(=O)N4CCCC4)n(Cc4ccc(Cl)c(C(F)(F)F)c4)c3C[C@H]2CN1C(=O)c1ccccc1 | inactive | inactive | inactive | – | – | – | 2.51 µM (active) | inactive
13 | CC(C)[C@@H](CC(=O)N[C@@H]1CCNC[C@H]1C(=O)N[C@H](CC(=O)N[C@@H](CCC(=O)O)CC(=O)O)Cc1c[nH]c2ccccc12)NC(=O)C[C@H](Cc1ccccc1)NC(=O)[C@@H]1CCCC[C@H]1N | 31.6 µM (active) | inactive | inactive | inactive | inactive | inactive | – | –
14 | CC1(C)C(=O)C(c2ccccc2)=C2CN3C(=O)N(CCc4ccccc4)C(=O)C3(Cc3ccccc3)C=C21 (stereo not drawn) | 6.31 µM (active) | inactive | inactive | – | – | – | 2 µM (active) | –
15 | COC(=O)[C@@]1(Cc2ccc(OC)cc2)[C@H]2c3cc(C(=O)N4CCCC4)n(CCn4cc([N+](=O)[O-])nc4C)c3C[C@H]2CN1C(=O)c1ccccc1 | inactive | inactive | inactive | – | – | – | 3.98 µM (active) | inactive
16 | CC(C)[C@@H](CC(=O)N[C@@H]1CCCC[C@H]1C(=O)N[C@H](CC(=O)N[C@@H](CCC(=O)O)CC(=O)O)Cc1c[nH]c2ccccc12)NC(=O)C[C@H](CO)NC(=O)[C@@H]1CCCC[C@H]1N | inactive | inactive | inactive | inactive | inactive | inactive | – | –
17 | CC(=O)N[C@H](c1ccccc1)[C@@]1(C)C[C@@H]1[C@@H](C)C(=O)Nc1ccc2ccccc2c1 | 15.8 µM (active) | inactive | inactive | – | 2 µM (active) | 5.01 µM (active) | 7.94 µM (active) | inactive
18 | C=C1C(=O)C=C2CN(C(=O)c3ccccc3)[C@@](Cc3ccc(OC)cc3)(C(=O)OC)[C@@H]12 | 15.8 µM (active) | inactive | 1.58 µM (active) | – | – | – | 1.58 µM (active) | inactive
19 | CNC(=O)[C@H](C)[C@@H]1C[C@@]1(C)[C@@H](NC(=O)OCc1ccccc1)c1ccccc1 | 20 µM (active) | inactive | inactive | – | 3.16 µM (active) | 0.631 µM (active) | 2.51 µM (active) | inactive
20 | CCCc1cc2c(n1CCc1ccc(Cl)cc1)C(C)C1CN(C(=O)c3ccccc3)C(C)(C(=O)OC)C21 (stereo not drawn) | 25.1 µM (active) | inactive | inactive | – | 5.01 µM (active) | 6.31 µM (active) | 5.01 µM (active) | inactive
21 | COC(=O)[C@H]1C[C@@H]1[C@H](NC(=O)c1cc(C)nn1C)c1ccccc1 | 20 µM (active) | inactive | inactive | – | – | – | 6.31 µM (active) | inactive
22 | COC(=O)[C@@H]1C[C@H]1[C@@H](NC(=O)OCc1ccccc1)c1ccccc1 | 0.2 µM (active) | inactive | inactive | 20 µM (active) | – | 2.51 µM (active) | – | –
23 | NCCC[C@@H](CC(=O)N[C@@H]1CCCC[C@H]1C(=O)N[C@H](CC(=O)N[C@@H](CCC(=O)O)CC(=O)O)Cc1c[nH]c2ccccc12)NC(=O)C[C@H](Cc1ccccc1)NC(=O)[C@@H]1CNCC[C@H]1N | 15.8 µM (active) | inactive | inactive | inactive | inactive | inactive | – | –
